Here are results for ten molecules from PubChem BioAssay (NCI).

Some test systems named below: OVCAR-8 ovarian; OVCAR-5 ovarian; OVCAR-4 ovarian; SK-OV-3 ovarian; IGROV1 ovarian; OVCAR-3 ovarian; HS 578T breast; NCI/ADR-RES ovarian; T-47D breast; BT-549 breast; MDA-MB-435 melanoma; SW-620 colon; MCF7 breast; HCT-116 colon; HCC-2998 colon; KM12 colon; RPMI-8226 leukemia.
Assay in all cases: NCI-60 one-dose screen, 48 h (100 = growth as untreated, 0 = no growth, -100 = all killed)
Common to all, as to settings: 10 µM unless noted

SMILES strings stand for the structures. Compounds without any hit were thinned out: in the full panel of roughly 83,000, 20% have a hit.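 A percent growth of 40 corresponds to 60% growth inhibition; 0 means no net growth; -100 means all cells died. Active threshold: below 10.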 Values without a mark were called inactive. The source made the active and inactive calls.

`CCCCCCCC/C=C\CCCCCCCCOc1ccccc1CC(=O)NCC[N+]1(C)CCCC1`: the growth with OVCAR-8 ovarian was 80.9%; in the assay with OVCAR-5 ovarian it was 62.1%; in the assay with OVCAR-4 ovarian, 86.8%; with SK-OV-3 ovarian it was 89.6%; in the assay on IGROV1 ovarian, 10.9%; in the assay on OVCAR-3 ovarian, 91.8%. Further, the growth was 86.9% in the assay with HS 578T breast; 110% in the assay on NCI/ADR-RES ovarian; 90.5% with T-47D breast; 94.5% in the assay on BT-549 breast; 71.2% with MDA-MB-435 melanoma; 78.9% in the assay with SW-620 colon. Moreover, the growth in the assay on MCF7 breast is 82.6%; in the assay on HCT-116 colon, 74.7%; with HCC-2998 colon it was 74.8%; in the assay on KM12 colon, 51.8%.
Take `CCOC(=O)c1c2c(c(C)n1Cc1ccccc1)-c1nc(N)ncc1CC2`: the growth was 80% with RPMI-8226 leukemia; 78.6% in the assay on OVCAR-5 ovarian; 105% with OVCAR-4 ovarian; 118% in the assay with SK-OV-3 ovarian; 125% in the assay on OVCAR-3 ovarian; 93.6% in the assay on HS 578T breast. Besides, the growth with NCI/ADR-RES ovarian is 101%; in the assay on T-47D breast, 86.4%; in the assay with BT-549 breast, 162%; in the assay on MDA-MB-435 melanoma, 136%; in the assay with SW-620 colon, 104%; with MCF7 breast, 106%. Moreover, the growth in the assay with HCT-116 colon was 90.7%; in the assay with HCC-2998 colon it was 97.4%; in the assay on KM12 colon, 100%.
Consider `COc1cc(/C=C/C(=O)c2ccc(F)cc2)ccc1OCCCCCOc1cc2c(cc1OC)C(=O)N1CCCC1C=N2` (configuration not stated), for which the growth is 4.8% (active) in the assay with OVCAR-8 ovarian; -5.07% (active) in the assay on OVCAR-5 ovarian; -37.5% (active) in the assay on OVCAR-4 ovarian; -4.32% (active) with SK-OV-3 ovarian; -66.5% (active) in the assay with IGROV1 ovarian; -8.63% (active) in the assay on OVCAR-3 ovarian. Further, the growth is -24.8% (active) with HS 578T breast; 8.85% (active) with NCI/ADR-RES ovarian; -4.98% (active) with T-47D breast; -58% (active) in the assay with BT-549 breast; -87.5% (active) in the assay on MDA-MB-435 melanoma; -46.6% (active) in the assay with SW-620 colon. Besides, the growth in the assay on MCF7 breast is 16%; with HCT-116 colon, -23.9% (active); with KM12 colon it was -63.4% (active).
Turning to `Cc1cc(C)c(OC(=O)CSc2nc3ccccc3c(=O)n2CCc2ccccc2)cc1C`, the growth in the assay on OVCAR-8 ovarian is 95.3%; in the assay with OVCAR-5 ovarian, 110%; in the assay on OVCAR-4 ovarian it was 101%; in the assay with SK-OV-3 ovarian, 95.7%; with IGROV1 ovarian it was 89.4%; in the assay with OVCAR-3 ovarian it was 99%. In addition, the growth in the assay with HS 578T breast is 94.5%; in the assay with NCI/ADR-RES ovarian, 89.3%; with T-47D breast it was 90.5%; in the assay with BT-549 breast, 104%; in the assay on MDA-MB-435 melanoma, 100%; in the assay on SW-620 colon, 103%. The growth in the assay on MCF7 breast was 93.7%; in the assay with HCT-116 colon, 80.1%; with HCC-2998 colon, 102%; in the assay with KM12 colon it was 92%.
`ClC1=C(Cl)C(Cl)=C(Cl)C1=Cc1ccc(Cl)cc1`: the growth with RPMI-8226 leukemia is -43.2% (active); in the assay with OVCAR-5 ovarian, 71.9%; in the assay with OVCAR-4 ovarian, 75.4%; in the assay with SK-OV-3 ovarian, 95.5%; with OVCAR-3 ovarian, -96.8% (active); with HS 578T breast, -12.2% (active). The growth in the assay with NCI/ADR-RES ovarian is -47.5% (active); in the assay on T-47D breast, 25.3%; in the assay with BT-549 breast, -38.9% (active); in the assay with MDA-MB-435 melanoma it was -42.3% (active); in the assay with SW-620 colon it was -83.9% (active); in the assay with MCF7 breast, 25%. In addition, the growth was -84.1% (active) with HCT-116 colon, 30.9% in the assay on HCC-2998 colon and -69.6% (active) in the assay with KM12 colon.
As to `Clc1ccc(CCC(Cn2ccnc2)Sc2c(Cl)cccc2Cl)cc1` (configuration not stated), the growth was 25.2% in the assay on RPMI-8226 leukemia; 68% with OVCAR-5 ovarian; 60.4% in the assay with OVCAR-4 ovarian; 91.1% in the assay with SK-OV-3 ovarian; 59.4% in the assay on OVCAR-3 ovarian; 90.8% with HS 578T breast. Moreover, the growth was 28.2% in the assay with NCI/ADR-RES ovarian; 39.5% in the assay on T-47D breast; 52% in the assay on BT-549 breast; 53.9% with MDA-MB-435 melanoma; 65.2% with SW-620 colon; 23.2% in the assay with HCT-116 colon. Further, the growth in the assay on HCC-2998 colon is 56.6%; with KM12 colon it was 51.8%.
On to `O=C(CCc1nnc2sc(-c3ccc(Cl)cc3Cl)nn12)c1nc2ccccc2[nH]1`, for which the growth was 2% (active) in the assay on RPMI-8226 leukemia; -52.6% (active) in the assay on OVCAR-5 ovarian; -54% (active) with OVCAR-4 ovarian; -52.4% (active) in the assay on SK-OV-3 ovarian; 0.377% (active) with IGROV1 ovarian; -80.6% (active) in the assay with OVCAR-3 ovarian. Also, the growth in the assay with NCI/ADR-RES ovarian is -0.815% (active); with T-47D breast, -68.4% (active); with BT-549 breast, -28.2% (active); in the assay on MDA-MB-435 melanoma, -39.7% (active); in the assay with SW-620 colon, -34.3% (active); with MCF7 breast, -40.7% (active). Also, the growth was -84.7% (active) with HCT-116 colon, -90.3% (active) in the assay with HCC-2998 colon and -27% (active) in the assay with KM12 colon.
On to `CC1SC(c2c(Cl)cccc2Cl)N(NC(=O)c2[nH]c3ccc(F)cc3c2-c2ccccc2)C1=O` (configuration not stated), for which the growth in the assay on OVCAR-8 ovarian is 33.1%; in the assay on OVCAR-5 ovarian, 78.3%; in the assay on OVCAR-4 ovarian, -54.7% (active); in the assay with SK-OV-3 ovarian it was 19.1%; with IGROV1 ovarian, -6.28% (active); in the assay with OVCAR-3 ovarian, -62.2% (active). Besides, the growth with HS 578T breast was -8.04% (active); in the assay on T-47D breast, 2.88% (active); in the assay on BT-549 breast, 75.7%; with MDA-MB-435 melanoma, 61.9%; with SW-620 colon it was 17%; with MCF7 breast, 42.3%. For the same molecule, the growth was -43.8% (active) in the assay with HCT-116 colon, 11.2% in the assay on HCC-2998 colon and 46.4% in the assay on KM12 colon.
Turning to `ClC1=C(Cl)C(=C2C(Cl)=C(Cl)C(Cl)=C2Cl)C(Cl)=C1Cl`, the growth in the assay on OVCAR-8 ovarian is 97.7%; in the assay with OVCAR-5 ovarian it was 115%; with OVCAR-4 ovarian, 100%; in the assay on SK-OV-3 ovarian, 91.6%; in the assay on IGROV1 ovarian it was 108%; in the assay with OVCAR-3 ovarian, 114%. Moreover, the growth in the assay with HS 578T breast is 94.1%; with NCI/ADR-RES ovarian, 105%; with T-47D breast, 79.5%; in the assay on BT-549 breast, 107%; in the assay on MDA-MB-435 melanoma, 105%; with SW-620 colon, 102%. Besides, the growth with MCF7 breast is 90.3%; in the assay on HCT-116 colon it was 101%; with HCC-2998 colon, 109%; with KM12 colon, 104%.
For `CC(=O)Oc1c(C)c(OC(C)=O)c2c(c1C(C)=O)OC1CC(=O)C(C(C)=O)=C(O)C21C` (configuration not stated), the growth was 78.3% with RPMI-8226 leukemia; 102% in the assay with OVCAR-5 ovarian; 99% in the assay with OVCAR-4 ovarian; 98.2% in the assay with SK-OV-3 ovarian; 118% with OVCAR-3 ovarian; 109% with HS 578T breast. Further, the growth in the assay with NCI/ADR-RES ovarian was 80.7%; in the assay on T-47D breast, 103%; in the assay on BT-549 breast, 90.4%; with MDA-MB-435 melanoma, 105%; with SW-620 colon, 105%; with MCF7 breast it was 97%. The growth is 100% in the assay on HCT-116 colon, 102% with HCC-2998 colon and 105% in the assay with KM12 colon.
